Assay results reported in PubChem BioAssay AID651661 (Broad Institute, 2012).
The campaign covered roughly 350,000 compounds. About 2,300 (0.66%) were called active. The list comes from a sample in which actives are over-represented; it also holds similar structures and randomly drawn compounds. Unmarked numbers belong to inactive results.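 The calls were made as follows: active = mean inhibition of at least 50% after viability correction, with every replicate also passing that limit; inconclusive = mean reaches 50% but only one of two replicates passes; inactive = the rest.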

Experiment: blockers of EWS/Fli transcriptional output – A673 cells, NR0B1 luciferase, luminescence, MLPCN library, primary screen (AID 651661);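 also: firefly luciferase signal divided by Alamar Blue viability fluorescence both relative to DMSO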
Conditions: A673 NR0B1-luciferase reporter, viability-normalised; at 12.6 µM; active compounds read high

Structure (SMILES)	inhibition
O=C(c1ccccc1)N1CC(=O)N2[C@@H](CO)[C@H](c3ccc(C#CC4CC4)cc3)[C@@H]2C1	-6.36%
CO[C@@H](CN(C)C(=O)Nc1ccc(F)cc1)[C@H](C)CN(Cc1ccccc1Cl)[C@@H](C)CO	2.29%
CC(C)NC(=O)N1[C@@H]2CN(C(=O)C3CCCCC3)c3ccccc3[C@@H]2[C@@H]1CO	1.34%
C[C@H](CO)N1C[C@H](C)[C@@H](CN(C)C(=O)NC2CCCCC2)Oc2c(NC(=O)Nc3ccc(F)cc3)cccc2C1=O	4.64%
O=C(C1CCCCC1)N1CC(=O)N2[C@H](CO)[C@@H](c3ccc(-c4ccccc4F)cc3)[C@@H]2C1	-0.368%
C[C@@H]1CN([C@H](C)CO)C(=O)c2cc(NS(=O)(=O)c3cn(C)cn3)ccc2O[C@@H]1CN(C)Cc1ccc(C(=O)Nc2ccccc2N)cc1	-4.91%
C=C(C)C(=O)O[C@H]1C/C(C)=C\C(=O)/C=C(\C)[C@H](O)[C@@H]2OC(=O)C(=C)[C@@H]21	74% (active)
C#Cc1cc(N2CCN(C(=O)c3ccoc3)CC2)n2nc(-c3cccc(Cl)c3)cc2n1	53% (active)
Cc1ccc(-c2nn(-c3ccccc3)cc2/C=C2\SC(=S)N(CCCCCC(=O)O)C2=O)o1	-10.8%
CCC(=O)N(C)C[C@H]1Oc2cc(-c3ccccc3F)ccc2S(=O)(=O)N([C@H](C)CO)C[C@@H]1C	1.15%
CC(=O)Nc1cccc(-c2ccnc3c2CC(C)(C(=O)NCc2ccco2)O3)c1 (configuration not stated)	47.3%
COCC(=O)N1[C@H](CO)[C@H](c2ccccc2)C12CN(C(=O)NC1CCCCC1)C2	-12.4%
COc1ccc(-c2noc(CNC(=O)C(C)Oc3ccccc3)n2)cc1 (configuration not stated)	-7.08%
C[C@H]1CN([C@@H](C)CO)C(=O)c2cc(C3=CCCC3)cnc2O[C@@H]1CN(C)Cc1cccnc1	-9.75%
S=C(NCc1ccc2c(c1)OCO2)NCc1ccco1	-23.2%
CN(C)CC#Cc1ccc([C@@H]2[C@H](CO)N3CCCCN(C(=O)Nc4ccc(F)cc4)C[C@@H]23)cc1	-2.85%
CO[C@H]1CN(C)C(=O)c2cc(NC(=O)C3CCCCC3)ccc2OC[C@H](C)N(C(=O)c2ccccc2)C[C@H]1C	9.65%
O=C(Nc1ccc(F)cc1)N1CCCCN2[C@H](CO)[C@H](c3ccc(C#Cc4ccccc4)cc3)[C@H]2C1	84.6% (active)
Cc1cccc(CS(=O)(=O)c2ncc(Cl)c(C(=O)Nc3ccc(F)cc3)n2)c1	60.6% (active)
C[C@H]1CN([C@@H](C)CO)C(=O)c2ccccc2-c2ccccc2CO[C@H]1CN(C)Cc1ccc(-c2ccccc2)cc1	8.23%
COC(=O)C(CC#Cc1ccc2c(c1)[C@]1(C(=O)N2)[C@H](c2ccccc2OCCO)N2[C@H](c3ccccc3)[C@H](c3ccccc3)OC(=O)[C@H]2[C@@H]1C(N)=O)C(=O)OC	70.7% (active)
C[C@H](CO)N1C[C@H](C)[C@H](CN(C)CC2CCCCC2)Oc2ccc(NC(=O)CCCCCC(=O)Nc3ccccc3N)cc2CC1=O	51.8% (active)
Cc1ccc(S(=O)(=O)N(C)C[C@@H]2Oc3c(NC(=O)c4ccncc4)cccc3C(=O)N([C@@H](C)CO)C[C@@H]2C)cc1	-2.33%
N#C[C@@H]1[C@@H](c2ccc(C#Cc3cccc(F)c3)cc2)[C@H](CO)N1C(=O)C1CCOCC1	-36%

Structure (SMILES)	inhibition
O=C(C1CCC1)N1CC[C@@H]2[C@H]1c1cc(C#Cc3ccc(F)cc3)ccc1N[C@@H]2CO	11%
CCOc1ccc(OCc2cccc(C(=O)N(CC)CC)c2)cc1	67.8% (active)
C[C@@H]1CN([C@@H](C)CO)C(=O)c2cc(-c3ccncc3)cnc2O[C@@H]1CN(C)C(=O)C1CCCCC1	-4.18%
COC(=O)C(CC#Cc1ccc2c(c1)[C@]1(C(=O)N2)[C@H](c2ccc(O)cc2)N2[C@H](c3ccccc3)[C@H](c3ccccc3)OC(=O)[C@H]2[C@@H]1C(=O)NC[C@H](O)c1ccccc1)C(=O)OC	-4.53%
CC1(C(=O)NCc2ccco2)Cc2c(-c3ccc4c(c3)OCO4)ccnc2O1 (configuration not stated)	57.5% (active)
COc1ccc(/C=C2\SC(=S)N(CCC(=O)N3CCOCC3)C2=O)cc1OC	0.114%
O=C(C[C@H]1C[C@@H]2c3cc(NC(=O)c4cccnc4)ccc3O[C@@H]2[C@@H](CO)O1)NCc1ccccc1F	6.33%
CC(C)NC(=O)N(C)C[C@H]1Oc2ccc(NC(=O)CCCCCC(=O)Nc3ccccc3N)cc2CC(=O)N([C@@H](C)CO)C[C@H]1C	-5.03%
CO[C@H]1CN(C)C(=O)c2cc(NC(=O)c3cnccn3)ccc2OC[C@@H](C)N(CC2CC2)C[C@@H]1C	-6.87%
CC1(C(=O)NCc2ccc(F)c(F)c2)Cc2c(-c3ccc4c(c3)OCO4)ccnc2O1 (configuration not stated)	60.1% (active)
CCCc1cc(=O)[nH]c(SCC(=O)c2c(N)n(CC(C)C)c(=O)n(C)c2=O)n1	61.7% (active)
C[C@H]1CN([C@@H](C)CO)C(=O)Cc2cc(NC(=O)CCCN(C)C)ccc2O[C@@H]1CN(C)Cc1ccc(-c2ccccc2)cc1	-8.76%
C[C@H](CO)N1C[C@H](C)[C@@H](CN(C)C(=O)C2CCCCC2)OCCCC[C@H](C)Oc2ccc(N(C)C)cc2C1=O	-2.95%
CO[C@H]1CN(C)C(=O)c2cc(NS(=O)(=O)c3ccccc3)ccc2OC[C@H](C)N(C(=O)NC(C)C)C[C@@H]1C	-7.63%
CC(C)OC(=O)N(C)C[C@@H]1OCc2ccccc2-c2c(n(C)c3ccccc23)C(=O)N([C@H](C)CO)C[C@H]1C	8.3%
CCCN(C)C[C@@H]1OCc2cnnn2CCCC(=O)N([C@H](C)CO)C[C@@H]1C	0.738%
Cc1noc(C)c1NC(=O)N(C)C[C@H]1OCCCC[C@@H](C)Oc2ccc(NS(=O)(=O)c3ccc(Cl)cc3)cc2C(=O)N([C@@H](C)CO)C[C@H]1C	-7.3%
Cc1noc(C)c1NC(=O)Nc1ccc2c(c1)CC(=O)N([C@@H](C)CO)C[C@@H](C)[C@@H](CN(C)Cc1ccc(Cl)c(Cl)c1)O2	64.4% (active)
C[C@H]1CN([C@@H](C)CO)S(=O)(=O)c2ccc(C3=CCCCC3)cc2O[C@@H]1CN(C)Cc1ccccc1	23.9%
COC(=O)CC1=NN(c2ccccc2)C(=O)C1	2.41%
Cc1ccc(-c2nc3ccc(Br)cn3c2Cc2ccccc2C(F)(F)F)cc1	-71.5%
COc1ccc(-c2nc3c(s2)CCc2onc(-c4ccc(Br)cc4)c2-3)cc1	24.2%
CC(=O)N1[C@H](CO)[C@H](c2ccc(-c3ccccc3)cc2)[C@H]1CNC(=O)NC(C)C	0.423%
